The target of assay [1] is D(1A) dopamine receptor (Homo sapiens) (UniProt P21728). Briefly: HTS Assay for Allosteric Agonists of the Human D1 Dopamine Receptor: Primary Screen for Agonists (AID 488981). Summed up: (§1)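 Calcium flux in an inducible, force-coupled HEK293 Trex D1 line (overnight at 30 C): agonist mode is the 180 s kinetic read after compound; potentiator mode is the following 180 s read after dopamine at EC20.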

Assay [2] shares this target. Briefly: HTS Assay for Allosteric Agonists of the Human D1 Dopamine Receptor: Primary Screen for Potentiators (AID 488982). Note: potency is the fitted concentration of half-maximal effect. Summed up:
as §1

Assay [3] has the same target. Briefly: HTS Assay for Allosteric Agonists of the Human D1 Dopamine Receptor: Primary Screen for Antagonists (AID 488983).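 Note: calcium flux response to an EC80 dopamine challenge measured with no-wash dye; nearly all actives have a fitted effect of over 65% in size.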 Summed up:
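Kinetic fluorescence at 1 cycle/sec tracked intracellular calcium in force-coupled, tetracycline-inducible HEK293 T-REx D1 cells. Loss of response to an EC80 dopamine dose, given 180 s after compound, marked antagonists.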

Assay [4] is described as follows: Validation screen for small molecules that induce genotoxicity in human embryonic kidney (HEK293T) cells expressing luciferase-tagged ELG1 (AID 493106). The essentials:
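Cells were dispensed at 2,000 per well, then 23 nL compound or DMSO was pinned in. After 16 hr at 37 °C and 5% CO2, ONE-Glo reagent was added. Luciferase activity was measured following 30 min at room temperature.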

For assay [5], the target named is ATPase family AAA domain-containing protein 5 (Homo sapiens) (UniProt Q96QE3). Nature of the assay: Validation screen for small molecules that inhibit ELG1-dependent DNA repair in human embryonic kidney (HEK293T) cells expressing luciferase-tagged ELG1 (AID 493107). Note: nearly all actives have a fitted effect of over 70% in size. Note: potency is the fitted concentration of half-maximal effect. The essentials: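 Cells are dispensed in 1536-well format, then 5-fluorouridine and compound are pinned in. After a 16 hr incubation at 37 °C and 5% CO2, ONE-Glo is added and luciferase measured on a CCD imager.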

The nature of assay [6]: Nrf2 qHTS screen for inhibitors: Validation (AID 493153; active = well fitted inhibition curve with a large enough effect in the main read-out, with a control signal flat, not every such curve was filed as active). The note with it: Potency: luciferase luminescence; viability change: measured here: cytotoxicity max response. The essentials: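 A549 ARE_Fluc, 5% FBS OPTI-MEM; cpd titration, 18-24 h, 37°C/5% CO2. Read 1: CellTiter-Fluor (Ex 405/Em 525), cytotox. Read 2: luciferase lum, Nrf2 activity.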
(In general: In qHTS, concentration-response curves come from the screen itself.)

In assay [7] the target is Peptidyl-prolyl cis-trans isomerase NIMA-interacting 1 (Homo sapiens) (UniProt Q13526). Briefly: qHTS Validation Assay to Find Inhibitors of Pin1 (AID 504536; active = well fitted inhibition curve with a large enough effect in the polarisation, with a control signal flat, not every such curve was filed as active; the % refers to the polarisation). The essentials:
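Fluorescence polarization competition: compounds (titration) displace HiFluor-488-labeled Pin1-1b peptide from Pin1 (0.3 uM final) in pH 7.5 HEPES buffer with DTT, 10 min at room temperature; %Activity normalized to no-enzyme wells, curves fitted.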

Assay [8] deals with Phosphoglycerate kinase, glycosomal (Trypanosoma brucei brucei) (UniProt P07378). Briefly: qHTS Validation Assay to Find Inhibitors of Phosphoglycerate Kinase (AID 504547). Note: potency is the fitted concentration of half-maximal effect. Summed up:
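Luminescence end-point (Kinase-Glo Plus, 10 min) after a 60 min room-temperature coupled reaction. GAPDH at 100nM final supplies 1,3-BPG to PGK. Buffer: 100mM TEA pH 7.6, 5mM MgCl2, 0.01% Tween-20. Wells lacking PGK served as controls.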

Assay [9] is described as follows: Inducers of the Endoplasmic Reticulum Stress Response (ERSR) in human glioma: Validation (AID 504836). The essentials:
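ERSR induction read as luciferase luminescence (Bright-Glo, 10 min at room temperature) in stably transfected human U87-MG glioma cells exposed to compounds for 16 h, using GRP78 as sensor.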

Assay [10] concerns the target Ubiquitin carboxyl-terminal hydrolase 1 (Homo sapiens) (UniProt O94782). Briefly: Inhibitors of USP1/UAF1: Pilot qHTS (AID 504865). Note: nearly all actives have a fitted effect of over 35% in size. Note: potency is the fitted concentration of half-maximal effect. Summed up:
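USP1/UAF1 complex at 1 nM preincubated 15 min at room temperature with compound, then Ub-Rho substrate added at 150 nM final. Fluorescence (480/540 nm) read kinetically in 50 mM HEPES pH 7.8, 0.5 mM EDTA, 1 mM TCEP, 0.1 mg/ml BSA, 0.01% Tween-20.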

Assay [11] addresses Thyrotropin receptor (Homo sapiens) (UniProt P16473). Nature of the assay: qHTS Assay for Antagonists of the Thyroid Stimulating Hormone Receptor (AID 488980). Note: series mostly up to about 58 µM. Summed up: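 TSHR-transfected HEK293 cells (2000/well) in HEPES-buffered HBSS with 70 uM RO 20-1724 were stimulated with 4 nM TSH (EC80, final) in the presence of compound. cAMP was measured by HTRF competition after lysis and 30 min at RT.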

The target of assay [12] is Thyrotropin-releasing hormone receptor (Homo sapiens) (UniProt P34981). Nature of the assay: qHTS for Small Molecule Agonists and Allosteric Enhancers of Human TRH Receptor: Validation Screen for Agonists (AID 493127;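 active = calcium activation more than 3 SD above the typical response in the agonist read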;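 note: intracellular calcium rise by fluo-8 fluorescence before TRH EC20 addition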). The note with it: TRH receptor agonist cell assay; at 2 µM; stronger effect = higher value. The essentials: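 Compounds are added by online pintool to dye-loaded TRHR cells while fluorescence is recorded every second. A rise in calcium signal during the agonist read marks activation; a later 10 nM TRH addition (EC20) serves the separate enhancer mode.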

Assay [13] concerns the target Galactokinase (Homo sapiens) (UniProt P51570). Briefly: qHTS Validation Assay for Inhibitors of Human Galactokinase (GALK) (AID 493189). Summed up:
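GALK (5 nM) with 35 uM ATP and 100 uM galactose in HEPES pH 8.0 with MgCl2, NaCl, DTT and BSA. Reaction ran 1 h at room temperature. Residual ATP read by Kinase-Glo Plus luminescence.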

Assay [14] is described as follows: Validation screen for small molecules that induce DNA re-replication in SW480 colon adenocarcinoma cells (AID 504364). The essentials:
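Image-based qHTS: compounds were incubated with SW480 cells for 48 hr, nuclei stained with Hoechst, and per-nucleus fluorescence intensity scanned to flag cells with excess DNA content.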

For assay [15], the target named is ATP-dependent 6-phosphofructokinase (Trypanosoma brucei brucei) (UniProt O15648). Nature of the assay: qHTS Assay to Find Inhibitors of T. brucei phosphofructokinase: hit validation (AID 492961).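 Note: luminescence reports ADP formed as PFK phosphorylates fructose-6-phosphate with ATP; series mostly up to about 51 µM.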 The essentials: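 ADP-Glo luminescence read-out of ADP formed by 1.25 nM PFK from 0.1 mM ATP and 0.5 mM F6P (TEA pH 8.0, 45 min, RT). Compounds titrated; activity normalized to no-enzyme and full-enzyme controls.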

These results are taken from PubChem BioAssay (NCATS).

Records with an inconclusive call do not appear. Where a call stands in place of a potency, no number is given. The source made the active and inactive calls. Unless noted, calls come from the whole dose curve; as a rule, active = well fitted curve in the direction sought with a large enough effect; inconclusive = small, poorly fitted or top-dose-only effect, or another doubt; inactive = no such curve, though single readings can be large; an effect the other way counts as inactive or inconclusive. Numbered stars: 1 amine (or outer) side, 2 acyl side, 3 side chain; on linkers, the order of the positions; unused ones are H or OH. Bridge positions count the residues as written; N and C are the ends. Square brackets hold non-standard residues; d marks the D form. Peptide text beside a SMILES is read from it. I, II: the chains in the order shown. Actinocin(9to1) = Cc1c2oc3c(C)ccc(C(=O)[*:1])c3nc-2c(C(=O)[*:2])c(N)c1=O; NMeV = CN[C@H](C(=O)O)C(C)C; Sar = CNCC(=O)O

ATPase family AAA domain-containing protein 5 (Homo sapiens), sequence (Q96QE3 whole entry, looked up, the tested form may be a part): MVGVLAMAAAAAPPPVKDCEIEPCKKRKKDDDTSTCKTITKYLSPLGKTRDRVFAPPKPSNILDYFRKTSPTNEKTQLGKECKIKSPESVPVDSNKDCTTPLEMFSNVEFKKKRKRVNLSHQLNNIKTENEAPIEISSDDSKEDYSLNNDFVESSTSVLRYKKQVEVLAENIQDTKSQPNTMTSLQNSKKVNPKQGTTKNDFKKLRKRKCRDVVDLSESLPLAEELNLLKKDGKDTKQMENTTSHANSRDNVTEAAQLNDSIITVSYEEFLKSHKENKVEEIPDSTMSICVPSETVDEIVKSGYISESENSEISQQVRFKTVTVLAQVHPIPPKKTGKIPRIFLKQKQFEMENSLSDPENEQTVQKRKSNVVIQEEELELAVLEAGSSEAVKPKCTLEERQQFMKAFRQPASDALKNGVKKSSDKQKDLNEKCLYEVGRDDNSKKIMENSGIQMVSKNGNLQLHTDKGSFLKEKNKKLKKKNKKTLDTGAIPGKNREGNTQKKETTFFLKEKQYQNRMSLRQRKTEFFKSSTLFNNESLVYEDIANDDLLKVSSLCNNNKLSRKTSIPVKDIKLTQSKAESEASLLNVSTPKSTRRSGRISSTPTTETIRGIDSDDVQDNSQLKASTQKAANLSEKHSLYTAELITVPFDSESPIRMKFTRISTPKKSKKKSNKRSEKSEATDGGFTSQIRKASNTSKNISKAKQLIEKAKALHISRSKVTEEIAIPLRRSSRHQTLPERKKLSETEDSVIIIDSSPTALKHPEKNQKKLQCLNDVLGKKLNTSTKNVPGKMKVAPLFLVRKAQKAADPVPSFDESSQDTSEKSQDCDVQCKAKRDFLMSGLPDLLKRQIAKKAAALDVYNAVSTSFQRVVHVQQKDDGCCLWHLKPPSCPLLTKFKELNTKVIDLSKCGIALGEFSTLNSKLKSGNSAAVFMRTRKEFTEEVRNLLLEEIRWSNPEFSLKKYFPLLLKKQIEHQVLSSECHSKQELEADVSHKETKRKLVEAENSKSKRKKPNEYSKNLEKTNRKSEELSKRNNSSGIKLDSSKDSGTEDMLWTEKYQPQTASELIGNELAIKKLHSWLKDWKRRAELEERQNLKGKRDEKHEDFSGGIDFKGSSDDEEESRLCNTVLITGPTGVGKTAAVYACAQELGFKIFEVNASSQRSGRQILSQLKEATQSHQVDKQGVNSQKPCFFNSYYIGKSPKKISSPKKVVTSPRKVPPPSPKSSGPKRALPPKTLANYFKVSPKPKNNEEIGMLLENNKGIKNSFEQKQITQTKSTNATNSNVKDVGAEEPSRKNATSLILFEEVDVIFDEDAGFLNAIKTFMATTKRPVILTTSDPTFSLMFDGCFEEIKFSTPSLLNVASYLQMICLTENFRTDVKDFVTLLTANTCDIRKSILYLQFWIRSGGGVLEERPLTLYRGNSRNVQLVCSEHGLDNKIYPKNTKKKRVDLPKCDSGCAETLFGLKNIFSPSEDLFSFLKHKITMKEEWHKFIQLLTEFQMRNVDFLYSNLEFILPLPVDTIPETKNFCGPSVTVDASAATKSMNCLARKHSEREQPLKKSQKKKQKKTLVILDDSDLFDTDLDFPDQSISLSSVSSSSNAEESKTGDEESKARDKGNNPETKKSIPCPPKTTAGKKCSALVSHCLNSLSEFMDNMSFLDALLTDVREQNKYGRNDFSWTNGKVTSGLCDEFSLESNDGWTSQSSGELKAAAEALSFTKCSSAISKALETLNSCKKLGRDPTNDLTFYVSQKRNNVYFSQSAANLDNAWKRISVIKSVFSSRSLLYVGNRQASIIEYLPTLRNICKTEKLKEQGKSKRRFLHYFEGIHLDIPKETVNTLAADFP
D(1A) dopamine receptor (Homo sapiens), sequence (P21728 whole entry, looked up): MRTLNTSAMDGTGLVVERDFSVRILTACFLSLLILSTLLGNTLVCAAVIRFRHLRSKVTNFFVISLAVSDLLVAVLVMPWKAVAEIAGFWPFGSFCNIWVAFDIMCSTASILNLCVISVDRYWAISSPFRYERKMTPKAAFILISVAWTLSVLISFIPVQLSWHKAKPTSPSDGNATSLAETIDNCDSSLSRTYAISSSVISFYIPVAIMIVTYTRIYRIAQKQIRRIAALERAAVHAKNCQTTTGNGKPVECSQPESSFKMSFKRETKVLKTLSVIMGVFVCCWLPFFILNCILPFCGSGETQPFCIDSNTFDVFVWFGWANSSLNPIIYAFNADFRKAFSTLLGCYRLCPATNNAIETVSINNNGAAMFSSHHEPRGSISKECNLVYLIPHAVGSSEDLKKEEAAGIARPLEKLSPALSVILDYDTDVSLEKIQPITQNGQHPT
ATP-dependent 6-phosphofructokinase (Trypanosoma brucei brucei), sequence (O15648 whole entry, looked up): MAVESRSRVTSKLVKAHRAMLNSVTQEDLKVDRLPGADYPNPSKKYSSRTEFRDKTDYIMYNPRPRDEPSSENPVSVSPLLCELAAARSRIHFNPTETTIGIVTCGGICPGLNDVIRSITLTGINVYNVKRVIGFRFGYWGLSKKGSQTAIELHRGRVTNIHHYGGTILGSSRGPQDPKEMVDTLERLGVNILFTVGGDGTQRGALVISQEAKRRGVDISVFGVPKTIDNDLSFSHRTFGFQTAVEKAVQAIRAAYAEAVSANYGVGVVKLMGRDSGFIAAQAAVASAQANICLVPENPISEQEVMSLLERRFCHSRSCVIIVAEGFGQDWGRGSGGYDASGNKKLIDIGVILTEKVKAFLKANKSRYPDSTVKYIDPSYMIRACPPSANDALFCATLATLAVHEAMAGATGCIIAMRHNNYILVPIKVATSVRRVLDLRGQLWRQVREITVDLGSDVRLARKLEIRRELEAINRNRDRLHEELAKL
Ubiquitin carboxyl-terminal hydrolase 1 (Homo sapiens), sequence (O94782 whole entry, looked up): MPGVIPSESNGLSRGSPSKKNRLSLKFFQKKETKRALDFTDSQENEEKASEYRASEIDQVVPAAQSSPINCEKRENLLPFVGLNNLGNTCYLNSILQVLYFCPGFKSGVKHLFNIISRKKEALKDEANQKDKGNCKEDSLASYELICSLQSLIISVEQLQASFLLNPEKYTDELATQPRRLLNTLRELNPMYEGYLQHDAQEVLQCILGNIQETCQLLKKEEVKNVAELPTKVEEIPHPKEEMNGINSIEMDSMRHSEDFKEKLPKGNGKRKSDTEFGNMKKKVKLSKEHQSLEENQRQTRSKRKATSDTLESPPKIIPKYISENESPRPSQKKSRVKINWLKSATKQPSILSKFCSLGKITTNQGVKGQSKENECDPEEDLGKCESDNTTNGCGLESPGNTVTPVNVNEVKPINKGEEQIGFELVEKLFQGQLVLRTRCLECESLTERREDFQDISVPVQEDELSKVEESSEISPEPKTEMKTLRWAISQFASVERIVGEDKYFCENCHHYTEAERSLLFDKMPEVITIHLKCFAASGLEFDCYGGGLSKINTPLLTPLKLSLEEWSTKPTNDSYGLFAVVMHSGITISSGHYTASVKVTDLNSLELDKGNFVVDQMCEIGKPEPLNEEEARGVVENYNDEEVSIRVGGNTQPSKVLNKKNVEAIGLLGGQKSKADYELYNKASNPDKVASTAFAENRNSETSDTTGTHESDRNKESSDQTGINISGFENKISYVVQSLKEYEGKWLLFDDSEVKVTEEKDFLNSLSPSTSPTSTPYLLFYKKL
Phosphoglycerate kinase, glycosomal (Trypanosoma brucei brucei), sequence (P07378 whole entry, looked up): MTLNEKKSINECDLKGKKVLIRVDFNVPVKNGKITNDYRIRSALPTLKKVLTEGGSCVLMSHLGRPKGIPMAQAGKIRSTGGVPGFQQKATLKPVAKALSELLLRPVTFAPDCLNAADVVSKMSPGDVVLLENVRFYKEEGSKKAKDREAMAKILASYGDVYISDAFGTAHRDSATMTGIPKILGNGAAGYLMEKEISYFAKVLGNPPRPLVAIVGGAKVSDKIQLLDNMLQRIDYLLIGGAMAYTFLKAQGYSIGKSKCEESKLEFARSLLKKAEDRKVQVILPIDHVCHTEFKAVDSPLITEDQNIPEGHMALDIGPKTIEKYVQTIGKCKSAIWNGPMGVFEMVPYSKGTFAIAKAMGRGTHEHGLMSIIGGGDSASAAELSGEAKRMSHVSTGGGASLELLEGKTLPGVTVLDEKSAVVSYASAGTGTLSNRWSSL
Peptidyl-prolyl cis-trans isomerase NIMA-interacting 1 (Homo sapiens), sequence (Q13526 whole entry, looked up): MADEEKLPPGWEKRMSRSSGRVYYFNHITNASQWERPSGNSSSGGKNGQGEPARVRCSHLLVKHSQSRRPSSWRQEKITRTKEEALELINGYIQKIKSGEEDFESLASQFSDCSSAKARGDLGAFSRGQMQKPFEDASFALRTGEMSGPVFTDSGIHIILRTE
Thyrotropin receptor (Homo sapiens), sequence (P16473 whole entry, looked up): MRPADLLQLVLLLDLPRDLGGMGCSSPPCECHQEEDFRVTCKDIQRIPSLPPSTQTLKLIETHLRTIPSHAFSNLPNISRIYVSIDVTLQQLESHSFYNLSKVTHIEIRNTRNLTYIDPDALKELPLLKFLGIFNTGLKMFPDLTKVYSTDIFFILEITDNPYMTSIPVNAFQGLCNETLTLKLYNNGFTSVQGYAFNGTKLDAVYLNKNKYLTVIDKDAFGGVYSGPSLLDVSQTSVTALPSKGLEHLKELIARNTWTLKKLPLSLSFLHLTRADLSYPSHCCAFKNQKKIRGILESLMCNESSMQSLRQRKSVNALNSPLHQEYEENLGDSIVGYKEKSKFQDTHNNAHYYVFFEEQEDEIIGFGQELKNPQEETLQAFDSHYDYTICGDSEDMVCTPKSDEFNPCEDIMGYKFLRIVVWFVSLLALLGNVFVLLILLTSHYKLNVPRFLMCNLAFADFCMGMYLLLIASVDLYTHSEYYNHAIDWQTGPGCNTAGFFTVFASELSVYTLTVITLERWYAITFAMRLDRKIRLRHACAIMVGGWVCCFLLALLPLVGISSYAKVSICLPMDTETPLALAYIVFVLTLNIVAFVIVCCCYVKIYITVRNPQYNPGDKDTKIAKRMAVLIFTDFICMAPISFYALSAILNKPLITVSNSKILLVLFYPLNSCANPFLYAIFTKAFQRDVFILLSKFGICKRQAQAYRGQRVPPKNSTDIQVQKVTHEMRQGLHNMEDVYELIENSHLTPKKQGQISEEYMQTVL

For the compound `CC(O)(CS(=O)(=O)c1ccc(F)cc1)C(=O)Nc1ccc(C#N)c(C(F)(F)F)c1` (configuration not stated), the Potency result in [1], in assay [2], in assay [3], in [4], in assay [5] and in assay [6] was “inactive” throughout. Besides, the Potency entry in assay [7], in assay [8] and in assay [10] was “inactive” throughout. The viability change in assay [6] was -8.54%. The result in assay [9] was inactive.
As for `Cc1cccc(C)c1NC1=NCCCS1`, the call in assay [11], in assay [13] and in assay [9] was inactive. The Potency entry in [1], in assay [2], in assay [3], in assay [4], in [5] and in assay [6] was “inactive” in each case. Besides, the Potency result in assay [14], in assay [7], in [8] and in assay [10] was “inactive” in each case. The activation in assay [12] was 0.688% (inactive). The viability change in assay [6] is -1.16%.
Turning to `O=c1c(O)c(-c2ccc(O)c(O)c2)oc2cc(O)cc(O)c12`, the values for the Potency in assay [2], in assay [5] and in assay [8] were 4.11 µM (active), 20.6 µM (active) and 7.57 µM (active), respectively. For the same compound, the call in assay [9] was inactive.
Consider `C=C1CC[C@@]2(O)[C@H]3Cc4ccc(O)c5c4[C@@]2(CCN3CC2CC2)[C@H]1O5`, for which the call in [15] was inactive. Moreover, the Potency entry in [10] was “inactive”.
Take `CCOP(=S)(OCC)Oc1cc(C)nc(C(C)C)n1`: the outcome in assay [15] was inactive.
In the case of `CCC(C(N)=O)N1CCCC1=O` (configuration not stated), the compound was called inactive in [15]. Moreover, the Potency result in [10] was “inactive”.
In the case of `CN1CCN(C(=O)O[C@H]2c3nccnc3C(=O)N2c2ccc(Cl)cn2)CC1`, the compound was classed as inactive in [15].
For `OCCN1CCN(CCCN2c3ccccc3Sc3ccc(C(F)(F)F)cc32)CC1`, the Potency result in assay [2] is “inactive”. For the same compound, the call in assay [9] was inactive. Besides, the Potency in assay [10] was 56.2 µM (active).
Regarding `CCN(C(C)=O)c1cccc(-c2ccnc3c(C#N)cnn23)c1`, in [15], the compound was classed as inactive. Besides, the Potency entry in [10] is “inactive”.
Regarding `CCN(CC)CCOC(=O)C(O)(c1ccccc1)c1ccccc1`, in assay [15], the outcome was inactive. In assay [10], the Potency result is “inactive”.
As for `Cn1c(CCCC(=O)O)nc2cc(N(CCCl)CCCl)ccc21`, in [15], the compound was classed as inactive. The Potency entry in [10] was “inactive”.
Take `Cc1c2oc3c(C)ccc(C(=O)N[C@@H]4C(=O)N[C@H](C(C)C)C(=O)N5CCC[C@H]5C(=O)N(C)CC(=O)N(C)[C@@H](C(C)C)C(=O)O[C@@H]4C)c3nc-2c(C(=O)N[C@@H]2C(=O)N[C@H](C(C)C)C(=O)N3CCC[C@H]3C(=O)N(C)CC(=O)N(C)[C@@H](C(C)C)C(=O)O[C@@H]2C)c(N)c1=O` (I: T[dV]P[Sar][NMeV] / II: T[dV]P[Sar][NMeV]; ester I:1-I:C, II:1-II:C; linker I:N-II:N via Actinocin(9to1)): the call in [15] was inactive.
`O=C(NC(O)C(Cl)(Cl)Cl)NC(O)C(Cl)(Cl)Cl` (configuration not stated): the compound was called inactive in assay [15]. The Potency entry in assay [10] was “inactive”.
`NCCc1cc(O)c(O)cc1O`: the call in assay [15] was inactive. The Potency in [10] was 50.1 µM (active).
As to `N[C@@H](Cc1ccc(N(CCCl)CCCl)cc1)C(=O)O`, in [15], the call was inactive.
On the same count and under the same terms, next, `CC(C)=CC1C(C(=O)OCc2cccc(Oc3ccccc3)c2)C1(C)C` (configuration not stated): “inactive”.
